From the supplement of paper PMC3545927
Some of the results follow. How many sequences the whole screen found active is unknown.

Biological target: furin, P09958
Assay: furin cleavage Z-score vs untreated control; higher = more cleavage, active = 3.5 or more, inactive = 1 or less, 8 variable residues between constant flanks
Summary of the method: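 The cleavage Z-score was derived for purified furin acting on 8-mer peptides held on magnetic beads and fused to a cDNA oligonucleotide. Digests lasted 7.5, 15 or 30 min at 1:10 enzyme:substrate in 50 mM HEPES pH 7.5 with CaCl2 and NaCl. Sequencing counts of released DNA, log-transformed against furin-free reactions, were lowess-adjusted and scaled by median absolute deviation.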

furin, P09958, sequence (P09958 whole entry): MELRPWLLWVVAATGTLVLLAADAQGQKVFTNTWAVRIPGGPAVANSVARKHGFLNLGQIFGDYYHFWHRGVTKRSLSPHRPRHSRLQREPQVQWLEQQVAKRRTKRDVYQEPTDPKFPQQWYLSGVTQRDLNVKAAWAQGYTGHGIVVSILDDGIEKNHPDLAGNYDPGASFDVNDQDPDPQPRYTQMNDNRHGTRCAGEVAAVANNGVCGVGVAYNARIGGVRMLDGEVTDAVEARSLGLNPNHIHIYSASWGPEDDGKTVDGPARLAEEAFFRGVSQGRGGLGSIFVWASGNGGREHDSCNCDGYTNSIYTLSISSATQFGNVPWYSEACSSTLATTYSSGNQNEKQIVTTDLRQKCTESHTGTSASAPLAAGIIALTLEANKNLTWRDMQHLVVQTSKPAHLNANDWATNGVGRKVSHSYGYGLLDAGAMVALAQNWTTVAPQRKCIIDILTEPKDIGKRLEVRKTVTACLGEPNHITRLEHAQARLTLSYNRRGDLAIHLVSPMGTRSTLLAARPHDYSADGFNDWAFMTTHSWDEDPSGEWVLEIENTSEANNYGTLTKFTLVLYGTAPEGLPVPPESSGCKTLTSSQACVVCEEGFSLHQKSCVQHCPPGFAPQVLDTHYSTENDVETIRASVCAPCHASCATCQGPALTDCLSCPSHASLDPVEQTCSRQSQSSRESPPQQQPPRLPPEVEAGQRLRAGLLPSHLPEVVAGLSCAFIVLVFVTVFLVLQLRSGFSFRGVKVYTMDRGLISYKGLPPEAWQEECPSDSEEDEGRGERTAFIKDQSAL

Sequence	furin cleavage Z-score (7.5 min)	furin cleavage Z-score (15 min)	furin cleavage Z-score (30 min)
CAEVVISTWVAGNASASA [HC125]	0.441 (inactive)	-0.457 (inactive)	-1.26 (inactive)
CACGAEITGHAGNASASA [HC1176]	-2.29 (inactive)	-1.09 (inactive)	-4.52 (inactive)
CAEVPCHAPSAGNASASA [HC2363]	0.635 (inactive)	1.02	0.728 (inactive)
CARQGRVISVAGNASASA [FS-2168]	-2.08 (inactive)	-0.187 (inactive)	0.163 (inactive)
CARIERVIGAAGNASASA [FS-2212]	0.267 (inactive)	-1.07 (inactive)	0.338 (inactive)
CARVARERRWAGNASASA [FS-292]	7.91 (active)	11.7 (active)	9.72 (active)
CARIERVARVAGNASASA [FS-187]	2.36	1.28	4.15 (active)
CARPGRPARVAGNASASA [FS-1159]	-0.325 (inactive)	-0.113 (inactive)	-0.65 (inactive)
CAEVPCHRPWAGNASASA [HC2408]	-0.0166 (inactive)	0.18 (inactive)	0.457 (inactive)
CARQGRIARVAGNASASA [FS-1608]	4.13 (active)	2.36	3.61 (active)
CAFCTTPCSGAGNASASA [HC1947]	1.42	-0.358 (inactive)	-1.43 (inactive)
CATGMTTDNLAGNASASA [HC1212]	-0.509 (inactive)	1.51	-0.989 (inactive)
CAHLNSTALNAGNASASA [HC371]	1.65	0.509 (inactive)	0.52 (inactive)
CAVEPVVFSQAGNASASA [HC646]	-0.426 (inactive)	0.0995 (inactive)	-0.8 (inactive)
CASMPCSAHLAGNASASA [HC2486]	-0.177 (inactive)	1.03	-0.00604 (inactive)
CAQEECSQHLAGNASASA [HC1682]	-0.746 (inactive)	0.819 (inactive)	1.15
CACVIGGAGNAGNASASA [HC445]	-1.36 (inactive)	-2.02 (inactive)	-1.24 (inactive)

Sequence	furin cleavage Z-score (7.5 min)	furin cleavage Z-score (15 min)	furin cleavage Z-score (30 min)
CARKIRVNGTAGNASASA [FS-2422]	-0.334 (inactive)	0.321 (inactive)	-1.68 (inactive)
CARKIRTVGNAGNASASA [FS-1726]	5.44 (active)	7.79 (active)	7.77 (active)
CARQVRGVTQAGNASASA [FS-2447]	-1.36 (inactive)	0.0563 (inactive)	0.556 (inactive)
CARQARRVGGAGNASASA [FS-1766]	-0.614 (inactive)	-0.316 (inactive)	-0.000733 (inactive)
CARQVRCVGNAGNASASA [FS-3045]	3.15	3.4	5.33 (active)
CASGFVSLLAAGNASASA [HC359]	0.181 (inactive)	0.268 (inactive)	0.641 (inactive)
CAVFTDNSSPAGNASASA [HC765]	-0.215 (inactive)	-0.103 (inactive)	0.299 (inactive)
CAEPLDLPPIAGNASASA [HC1598]	0.806 (inactive)	1.44	0.441 (inactive)
CAVPSTEDLVAGNASASA [HC1097]	-2.52 (inactive)	-0.505 (inactive)	0.561 (inactive)
CARVRRANTFAGNASASA [FS-2622]	3.44	5.83 (active)	5.99 (active)
CARVRRAVRIAGNASASA [FS-2107]	2.88	2.85	5.12 (active)
CARVRRRSVQAGNASASA [FS-3175]	0.273 (inactive)	0.235 (inactive)	0.754 (inactive)
CAAVRRLVGNAGNASASA [FS-1667]	-1.38 (inactive)	-1.34 (inactive)	-1.08 (inactive)
CARVRRLVRHAGNASASA [FS-3240]	12.5 (active)	11.6 (active)	9.85 (active)
CAASRQAEVIAGNASASA [HC1030]	-0.216 (inactive)	-0.538 (inactive)	-1.56 (inactive)
CARVMRWNSKAGNASASA [FS-3120]	-0.31 (inactive)	0.804 (inactive)	2.88
CARVRRAWVIAGNASASA [FS-3124]	1.98	4.98 (active)	7.77 (active)
